Source: PubChem BioAssay (EPA / NIEHS)
Active and inactive are the calls of the source. Rule for the calls: active = hit-call score of the fitted dose curve at least 0.9, where 1 is the maximum; inactive = score below 0.9.

test: ATG_CMV_CIS: Attagene CIS-FACTORIAL HepG2 Assay for human CMV (Internal Marker) (AID 2282928); conditions: HepG2 CMV promoter reporter, transcription factor profiling; actives raise or lower the signal;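 note: endpoint acts as a background internal control marker rather than a target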
Procedure: ATG_CIS is a cell-based, multiplexed-readout assay that uses HepG2, a human liver cell line, with measurements taken at 24 hours after chemical dosing in a 24-well plate.ATG_CMV_CIS is one of 52 assay component(s) measured or calculated from the ATG_CIS assay. It is designed to make measurements of mRNA induction, a form of inducible reporter, as detected with fluorescence intensity signals by Reverse transcription polymerase chain reaction (RT-PCR) and Capillary electrophoresis technology.Data from the assay component ATG_CMV_CIS was analyzed into 1 assay endpoint. This assay endpoint, ATG_CMV_CIS, was analyzed with bidirectional fitting relative to DMSO as the negative control and baseline of activity. Using a type of inducible reporter, measures of mRNA for gain or loss-of-signal activity can be used to understand the background control at the transcription factor-level as they relate to the gene . Furthermore, this assay endpoint can be referred to as a secondary readout, because this assay has produced multiple assay endpoints where this one serves a background control function. To generalize the intended target to other relatable targets, this assay endpoint is annotated to the background measurement intended target family, where the subfamily is internal marker.
Human liver HepG2 cells are transiently transfected with multiple reporter transcription units (MRTUs) in 6-well plates using FuGene 6 reagent (Roche; 3 ml FuGene/1 mg DNA). The MRTU constructs are regulated by a cis-regulating element (promoter). […] A major difference between the CIS and TRANS system is that in CIS activities of endogenous TFs are measured, whereas the TRANS assay evaluates changes in activities of exogenous, chimeric NR-Gal4 proteins. […] At the end of 24 hour incubation, total RNA was isolated using TriZol reagent (Invitrogen). The isolated RNA is then reverse-transcribed using oligo(dT) primer and Mo-MLV reverse transcriptase (Invitrogen) with DNAse I (Ambion) treatment for 30 min. The one-tenth of the produced cDNA was amplified by PCR using Taq DNA polymerase (Invitrogen) and two reporter sequence-specific primers. The PCR products were fluorescently labeled by primer extension with 6-arboxyfluorescein (6-FAM) 5'-labeled reporter sequence-specific primer (2 min at 95 C, 20 s at 68 C and 10 min at 72 C) and these products were digested with 5U of HpaI (New England Biolabs) for 2h at 37 C. The fragments were purified using Qiaquick PCR columns (Qiagen), analyzed on an ABI 3130xL genetic analyzer (Applied Biosystems) with peak positions identified by using a set of X-rhodamine (ROX)-labeled MapMarker1000 molecular weight standards (BioVentures). The raw capillary electrophoresis data was processed using Attagraph software (Attagene).

Row | SMILES | outcome | AC50
1 | O=[N+]([O-])c1ccc(Nc2ccc(Nc3ccccc3)c(S(=O)(=O)O)c2)c([N+](=O)[O-])c1 | inactive | –
2 | CC(=O)Nc1ccccc1O | inactive | –
3 | COC(C(=O)O)c1ccccc1 (stereo not given) | inactive | –
4 | O=C(OCc1ccccc1)C(=O)OCc1ccccc1 | inactive | –
5 | Cc1ccc(Nc2ccc(O)c3c2C(=O)c2ccccc2C3=O)cc1 | inactive | –
6 | Cc1ccccc1C=O | inactive | –
7 | CC(C)C[C@H]1C(=O)N2CCC[C@H]2[C@]2(O)O[C@](NC(=O)[C@@H]3C=C4c5cccc6[nH]c(Br)c(c56)C[C@H]4N(C)C3)(C(C)C)C(=O)N12 | inactive | –
8 | CC1(C)C(=O)N(Br)C(=O)N1Cl | inactive | –
9 | CC(=O)C(=O)O | inactive | –
10 | CC(O)C(C)O (stereo not given) | inactive | –
11 | CCCCCOC(=O)CCC | inactive | –
12 | CCCCC(CC)COCCC#N (stereo not given) | inactive | –
13 | CC(C)Oc1ccccc1O | inactive | –
14 | Cc1ccc(S)cc1 | – | 34.4 µM (active)
15 | CCCCCCCCCCCCCCCC(=O)OC[C@H](O)[C@H]1OC(=O)C(O)=C1O | inactive | –
16 | CC(CC(C)(C)C)CC(C)(C)CC(C)(C)C (stereo not given) | inactive | –
17 | CCCCCC=CCC(=O)OC | inactive | –
18 | CC(C)(CO)[N+](=O)[O-] | inactive | –
19 | COc1cc(C)cc(O)c1 | inactive | –
20 | O=C1c2ccccc2C(=O)N1SC1CCCCC1 | inactive | –

Row | SMILES | outcome | AC50
21 | O=C(O)CCCCCCCC(=O)O | inactive | –
22 | NCCCCCCN | inactive | –
23 | C=CC(=O)OCCn1c(=O)n(CCOC(=O)C=C)c(=O)n(CCOC(=O)C=C)c1=O | – | 9.12 µM (active)
24 | CC1(C)CCC(C)(C)c2cc(C(=O)Nc3ccc(C(=O)O)cc3)ccc21 | inactive | –
25 | CCCCCCCCCC=O | inactive | –
26 | CCCCCCOC(=O)CC | inactive | –
27 | CN(C)C(=N)N=C(N)N | inactive | –
28 | [Ca+2] | inactive | –
29 | CCCOCC(C)O (stereo not given) | inactive | –
30 | O=C(O)Cc1cccc2ccccc12 | inactive | –
31 | COC(=O)OC | inactive | –
32 | Clc1ccc2c(c1)C(N1CCNCC1)=Nc1ccccc1O2 | inactive | –
33 | BrC1CCC(Br)C(Br)CCC(Br)C(Br)CCC1Br (stereo not given) | – | 23.9 µM (active)
34 | COc1cc(C(C)(C)C)c(O)c(C(C)(C)C)c1 | inactive | –
35 | Nc1ccc(S(N)(=O)=O)cc1 | inactive | –
36 | CNC(=O)Oc1ccc2c(c1)[C@]1(C)CCN(C)[C@@H]1N2C | inactive | –
37 | C=CC(C)(CCC=C(C)C)OC=O (stereo not given) | inactive | –
38 | Nc1cc([N+](=O)[O-])ccc1O | inactive | –
39 | Clc1ccc(Cl)c(Cl)c1Cl | inactive | –
40 | C/C=C(\C)C(=O)OCc1ccccc1 | inactive | –
